Most compounds without a hit are left out; they make up all but 3.5% or so of the library.
mHTT-CaM PPI inh: disrupts binding of mutant huntingtin to calmodulin | AlphaScreen His-mHTT/GST-CaM binding, luminescence | inhibition, % at 15 µM | actives 3.6% (n = 190,000) | AID 1671202;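 further: 0% = both proteins with DMSO and 100% = one protein alone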
Pf apPOL inh: Pf-apPOL DNA polymerase inhibition. Recombinant Pf-apPOL, molecular beacon fluorescence, 1.5 h. actives 0.25% (n = 210,000). AID 1794808. inhibition, % at 10 µM
* marks the source's active call; other numbers are inactive results; . = no result given; ! = not active in a repeat. No stated cut-off is given here; in the data, active means inhibition above about 50%; inactive means the rest.

SMILES | mHTT-CaM PPI inh | Pf apPOL inh
CCN1CCn2cc(C(=O)N3CCN(c4cc(C)ccc4C)CC3)nc2C1 | 15.8 | -1.7
CC1CCCN(S(=O)(=O)c2ccc3[nH]c4c(c3c2)CCCC4)C1 (centres undefined) | 62.6* | -0.1
CN1/C(=C\Sc2ccccc2[N+](=O)[O-])C(C)(C)c2ccccc21 | 76.0* | 0.6
COc1ccc(C2=N/C(=C\c3coc4ccccc4c3=O)C(=O)O2)cc1OC | 0.0 | -3.8
CC(=O)C1=C(C)NC(SCC(=O)c2ccc(C)cc2)=C(C#N)C1c1ccco1 (centres undefined) | -11.8 | -3.0
O=C(O)/C=C/c1cccc(N=Cc2ccc([N+](=O)[O-])o2)c1 | 71.0* | -1.5
Fc1ccc(NCc2ccc3c(c2)OCCO3)cc1F | -14.2 | 2.0
O=C(N1CCN(S(=O)(=O)c2ccccc2)CC1)N(c1ccccc1)c1ccccc1 | 1.3 | -2.2
COc1ccc(/C=C2\CCCC3=C2OC(N)=C(C#N)C3c2ccc(OC)c(OC)c2)cc1OC (centres undefined) | 38.0 | -2.4
O=C1NC(=O)C(=Cc2cn(CCOc3ccccc3)c3ccccc23)C(=O)N1 | 33.0 | -52.4
O=C(C1CC1)N1CCc2sc(S(=O)(=O)N3CCN(c4ccccc4)CC3)cc2C1 | 10.9 | -3.2
CN1C(=O)C(CO)NC1=S (centres undefined) | 12.7 | .
O=C1C2C(C(=O)N1c1ccc([N+](=O)[O-])cc1)C1C=CC2C12CC2 (centres undefined) | -4.5 | .
Cc1ccc(C)c(N2CCN(C(=O)c3cn4ccccc4n3)CC2)c1 | -2.5 | 1.6
CC(=O)c1c(-c2ccccc2)c2cc(Br)ccc2[nH]c1=O | 58.0* | 0.9
Cc1ccc(C)n1-c1ccc(C(=O)NN)c(Cl)c1 | 31.2 | 1.7
C#CC1(O)CCC2C3CCc4cc(O)ccc4C3CCC21C (centres undefined) | 0.0 | 0.6
COc1cc(/C=C2\C(=O)NN(c3ccc(Cl)c(Cl)c3)C2=O)ccc1O | 34.0 | -4.9
Cc1ccc(-c2n[nH]c3c2CN(C(=O)NCc2ccco2)CC3)cc1 | 64.3* | -1.4
CCc1nn(-c2ccc(Cl)c(Cl)c2)c(CC)c1C(=O)N1CCN(CC)CC1 | 65.9* | -9.6
CCCc1cc(C2CCCN2C(=O)c2cc(-c3ccc(OC)c(OC)c3)on2)no1 (centres undefined) | 5.5 | -4.7
Cc1cccc(N=Cc2cc(Cl)cc([N+](=O)[O-])c2O)c1 | 14.0 | -4.4
CCOc1cc(/C=C(\C#N)c2nc3ccccc3[nH]2)cc(I)c1O | 88.0* | -0.2
Cc1ccc(-c2nc(C3CCN(C(=O)CNC(=O)c4ccco4)CC3)no2)cc1 | -7.7 | -4.9
CC(=O)NC(c1ccc(Cl)cc1)c1ccc2cccnc2c1O (centres undefined) | 100.0* | -0.1
SMILES | mHTT-CaM PPI inh | Pf apPOL inh
Cc1ccccc1C(=O)N1CCc2c(c(C(=O)NCc3ccc(Cl)cc3)nn2C)C1 | 11.2 | -3.6
Cc1nc2c(C(=O)NCCN(C)C)c[nH]n2c(=O)c1Cc1ccccc1F | 18.0 | 2.9
CCCN(CCC)CCNS(=O)(=O)c1ccc(OCC)c2ncccc12 | 3.0 | -3.6
COc1ccc(-c2c(Cc3ccccc3)[nH]n3c(=O)cc(-c4ccc([N+](=O)[O-])cc4)nc23)cc1 | 8.8 | -0.6
CCCNC(=O)c1cncc(-c2ccc(F)cc2F)c1 | 12.4 | 62.2*
Cc1ccc(-c2ncc(C(=O)Nc3ccc(Cl)cc3)c(-c3ccncc3)n2)cc1 | 27.1 | 65.3*
COc1ccc([N+](=O)[O-])cc1NC(=O)C1CC1 | -4.4 | -3.6
CS(=O)(=O)OCC(COS(C)(=O)=O)(C1CCCCC1)[N+](=O)[O-] | . | -10.5
O=C(Nc1ccccc1Br)N1CCn2cccc2C1Cc1ccccc1 (centres undefined) | 51.7* | 1.4
Cc1cccc(C)c1NC(=O)CCCSc1nnnn1-c1ccccc1 | -18.0 | -2.3
CC(C)n1cc2cc(C(=O)N3CCN(Cc4ccccc4F)CC3)sc2c1 | 60.0* | 3.3
O=C(Cc1csc(NC(=O)c2ccc(=O)[nH]c2)n1)NCCc1c[nH]c2ccccc12 | 9.8 | -13.8
CCN1CCC2(CC1)N=C(c1ccc(C)cc1)CC(c1cc(Br)ccc1O)N2 (centres undefined) | 64.8* | -2.3
COc1cc(C2C(C#N)=C(N)Oc3c2c(C)nn3-c2cccc(Cl)c2)cc(OC)c1O (centres undefined) | 64.0* | -2.3
CC(C)c1ccc(C2C3=C(CC(C)(C)CC3=O)NC3=C2C(=O)c2ccccc23)cc1 (centres undefined) | 65.0* | -5.0
Cc1cccc(-c2nnc(C)c(NCc3ccc(C)o3)n2)c1 | 32.1 | 1.1
Cc1nc(-c2cccnc2)nc2c1CCC(=O)N2CCN1CCCC1 | 22.7 | 57.9*
CCOCCn1c(=O)n(C)c2ncncc21 | -2.2 | -1.3
CCn1cc(CN2CCC(c3nncn3-c3ccccc3)CC2)cn1 | 3.7 | 2.4
COc1ccccc1-c1ncnn1-c1ccc(C)c(Cl)c1 | 2.1 | 2.8
Cc1ccccc1OCCn1cc(C=C2C(=O)NC(=O)NC2=O)c2ccccc21 | 51.0* | -60.1
COC(=O)c1ccc(-c2csc(NC(=O)Nc3ccc4c(c3)OCO4)n2)cc1 | -5.5 | -6.7
O=C(Cc1ccc(F)cc1)Nc1cnc(N2CCCCCC2)nc1 | 0.0 | -4.6
CNC(=O)c1[nH]c2ccc(C)cc2c1N1CCCC1=O | -3.6 | -4.4
Cc1ccc(C2C3=C(Nc4ncnn42)c2ccccc2OC3c2cccc(F)c2)cc1 (centres undefined) | 53.0* | -6.8
SMILES | mHTT-CaM PPI inh | Pf apPOL inh
O=C(Nc1nnc2ccccn12)c1ccccc1Br | 100.3* | -3.0
COc1cc(-c2nc3ccccn3c2N=Cc2cccc([N+](=O)[O-])c2O)ccc1O | 20.0 | 3.6
Cc1ccc2c(c1)NC1(CCN(C(=O)c3ccc(F)cc3)CC1)c1cccn1-2 | 87.1* | -4.8
COc1cccc(NC(=O)c2sc(C)nc2-c2ccc([N+](=O)[O-])cc2)c1 | 29.7 | -5.3
Cc1cc(C)nc(SCC(=O)Nc2nnc(C(C)C)s2)n1 | -3.4 | -18.6
c1cc(-c2noc(CN3CCCCC3c3nc(C4CC4)no3)n2)cs1 (centres undefined) | -18.4 | -1.9
CCOc1ccc(Nc2nc(-c3ccccc3)cs2)cc1 | 8.9 | -2.1
CCCCNC(C)c1nc2cc(Cl)ccc2c(=O)n1C (centres undefined) | 1.8 | 1.4
O=[N+]([O-])c1cc(Br)c2nsnc2c1N1CCOCC1 | 67.0*! | -1.5
CC(=NC(N)=Nc1nc(C)c2ccc(C)cc2n1)c1ccccc1C(=O)O | 0.0 | -10.7
O=C(Cn1ccc2ccccc21)N1CC(c2nc(-c3cccc(Cl)c3)no2)C1 | 60.3* | -3.3
Cc1ccccc1Cn1nc(C)c(NC(=O)c2noc3c2CCCC3)c1C | 14.7 | -2.2
CC(C)N1C(=O)/C(=C\c2nc3ccccc3c(=O)n2-c2ccc([N+](=O)[O-])cc2)c2ccccc21 | 61.0* | -6.2
O=C(NC1CCCC1)c1ccc([N+](=O)[O-])cc1Cl | 19.3 | -1.4
Cc1nn(C)c2c(=O)n(CC(=O)NCc3cccc(C(F)(F)F)c3)ccc12 | -5.6 | 1.1
CCCSc1nnc2c(n1)OC(/C=C/c1ccc([N+](=O)[O-])o1)Nc1ccccc1-2 (centres undefined) | 23.0 | -0.1
CCOC(=O)CNC(=O)C1CCCc2c1[nH]c1ccc(Cl)cc21 (centres undefined) | 100.0* | 0.8
